Measured values: PubChem BioAssay AID1159580 (chemical genetic matrix, 2015)
Where “and” joins values, the source holds several entries; their conditions need not be identical. Equal entries are not always repeated. Among all 5,500 compounds or so, about 2,000 (36%) were called active. Not shown: some 18% with an inconclusive outcome. No stated cut-off is given here; in the data, active means normalized growth mostly below about 0.91 (no sharp cut-off); inconclusive means no clear call, values can overlap the other calls; inactive means mostly above about 0.92. Some of the results follow.

Assay: chemical genetic growth profiling, strain panel (AID 1159580);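 further: tested at 20 µM; growth read once vehicle control cultures reached saturation at 30 °C; 1 = growth at the plate median or of vehicle wells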
Details: S. cerevisiae deletion strains, growth OD

## O=c1oc2c(O)c(O)cc3c(=O)oc4c(O)c(O)cc1c4c23
Locus YAL013W, strain DEP1, stronger effect = lower value
  normalized growth: 0.55 (active)
Locus YAL021C, strain ccr4, stronger effect = lower value
  normalized growth: 0.352 (active)
Locus YAL026C, strain drs2, stronger effect = lower value
  normalized growth: 0.545 (active)
Locus YAL030W, strain snc1, stronger effect = lower value
  normalized growth: 0.817 (active)
Locus YBL061C, strain skt5, stronger effect = lower value
  normalized growth: 0.591 (active)
Locus YBR009C, strain hhf1, stronger effect = lower value
  normalized growth: 0.754 (active)
Locus YBR021W, strain FUR4, stronger effect = lower value
  normalized growth: 0.907 (inactive)
Locus YBR023C, strain chs3, stronger effect = lower value
  normalized growth: 0.533 (active)
Locus YBR171W, strain sec66, stronger effect = lower value
  normalized growth: 0.938 (inactive)
Locus YBR229C, strain ROT2, stronger effect = lower value
  normalized growth: 0.903 (active)
Locus YBR231C, strain swc5, stronger effect = lower value
  normalized growth: 0.53 (active)
Locus YBR279W, strain paf1, stronger effect = lower value
  normalized growth: 0.699 (active)
Locus YCL011C, strain gbp2, stronger effect = lower value
  normalized growth: 0.745 (active)
Locus YCL016C, strain dcc1, stronger effect = lower value
  normalized growth: 0.722 (active)
Locus YCL029C, strain bik1, stronger effect = lower value
  normalized growth: 0.502 (active)
Locus YCL061C, strain MRC1, stronger effect = lower value
  normalized growth: 0.84 (active)
Locus YCL069W, strain vba3, stronger effect = lower value
  normalized growth: 0.855 (active)
Locus YCR088W, strain abp1, stronger effect = lower value
  normalized growth: 0.895 (active)
Locus YDL005C, strain med2, stronger effect = lower value
  normalized growth: 0.986 (inactive)
Locus YDL035C, strain GPR1, stronger effect = lower value
  normalized growth: 0.681 (active)
Locus YDL040C, strain nat1, stronger effect = lower value
  normalized growth: 0.868 (active)
Locus YDL074C, strain BRE1, stronger effect = lower value
  normalized growth: 0.541 (active)
Locus YDL101C, strain DUN1, stronger effect = lower value
  normalized growth: 0.598 (active)
Locus YDL185W, strain tfp1, stronger effect = lower value
  normalized growth: 0.835 (active)
Locus YDL192W, strain arf1, stronger effect = lower value
  normalized growth: 0.558 (active)
Locus YDR001C, strain nth1, stronger effect = lower value
  normalized growth: 0.96 (inactive)
Locus YDR069C, strain doa4, stronger effect = lower value
  normalized growth: 0.521 (active)
Locus YDR101C, strain arx1, stronger effect = lower value
  normalized growth: 0.749 (active)
Locus YDR137W, strain rgp1, stronger effect = lower value
  normalized growth: 0.496 (active)
Locus YDR150W, strain NUM1, stronger effect = lower value
  normalized growth: 0.778 (active)
Locus YDR159W, strain sac3, stronger effect = lower value
  normalized growth: 0.738 (active)
Locus YDR162C, strain NBP2, stronger effect = lower value
  normalized growth: 0.661 (active)
Locus YDR195W, strain ref2
  normalized growth: 0.876 (inactive)
Locus YDR297W, strain sur2, stronger effect = lower value
  normalized growth: 0.746 (active)
Locus YDR318W, strain mcm21, stronger effect = lower value
  normalized growth: 0.651 (active)
Locus YDR334W, strain swr1, stronger effect = lower value
  normalized growth: 0.574 (active)
Locus YDR335W, strain msn5, stronger effect = lower value
  normalized growth: 0.784 (active)
Locus YDR388W, stronger effect = lower value
  normalized growth: 0.538 (active)
Locus YDR392W, strain spt3, stronger effect = lower value
  normalized growth: 0.695 (active)
Locus YDR502C, strain sam2, stronger effect = lower value
  normalized growth: 0.561 (active)
Locus YEL003W, strain gim4, stronger effect = lower value
  normalized growth: 0.697 (active)
Locus YEL037C, strain rad23, stronger effect = lower value
  normalized growth: 0.767 (active)
Locus YEL061C, strain CIN8 (second series), stronger effect = lower value
  normalized growth: 0.917 (inactive)
Locus YEL061C, strain CIN8, stronger effect = lower value
  normalized growth: 0.753 (active)
Locus YER015W, strain faa2, stronger effect = lower value
  normalized growth: 0.583 (active)
Locus YER016W, strain bim1, stronger effect = lower value
  normalized growth: 0.818 (active)
Locus YER110C, stronger effect = lower value
  normalized growth: 0.971 (inactive)
Locus YER111C, strain swi4, stronger effect = lower value
  normalized growth: 0.436 (active)
Locus YER155C, strain BEM2 (second series), stronger effect = lower value
  normalized growth: 0.745 (active)
Locus YER155C, strain BEM2, stronger effect = lower value
  normalized growth: 0.74 (active)
Locus YER167W, strain BCK2, stronger effect = lower value
  normalized growth: 0.799 (active)
Locus YFR010W, strain ubp6, stronger effect = lower value
  normalized growth: 0.713 (active)
Locus YGL078C, strain dbp3, stronger effect = lower value
  normalized growth: 0.976 (inactive)
Locus YGL086W, strain mad1, stronger effect = lower value
  normalized growth: 0.583 (active)
Locus YGL167C, strain pmr1, stronger effect = lower value
  normalized growth: 0.653 (active)
Locus YGL173C, strain kem1, stronger effect = lower value
  normalized growth: 0.417 (active)
Locus YGL227W, strain vid30, stronger effect = lower value
  normalized growth: 1 (inactive)
Locus YGL240W, strain doc1, stronger effect = lower value
  normalized growth: 0.923 (inactive)
Locus YGL248W, strain PDE1, stronger effect = lower value
  normalized growth: 0.649 (active)
Locus YGL253W, strain hxk2, stronger effect = lower value
  normalized growth: 0.768 (active)
Locus YGR078C, strain PAC10, stronger effect = lower value
  normalized growth: 0.616 (active)
Locus YGR135W, strain pre9, stronger effect = lower value
  normalized growth: 0.559 (active)
Locus YGR252W, strain gcn5, stronger effect = lower value
  normalized growth: 0.588 (active)
Locus YHR013C, strain ard1, stronger effect = lower value
  normalized growth: 0.563 (active)
Locus YHR027C, strain rpn1, stronger effect = lower value
  normalized growth: 0.539 (active)
Locus YHR030C, strain SLT2, stronger effect = lower value
  normalized growth: 0.41 (active) and 0.994 (inactive)
Locus YHR079C, strain IRE1 (second series), stronger effect = lower value
  normalized growth: 0.824 (active)
Locus YHR079C, strain IRE1, stronger effect = lower value
  normalized growth: 0.978 (inactive)
Locus YHR094C, strain hxt1, stronger effect = lower value
  normalized growth: 0.964 (inactive)
Locus YHR129C, strain ARP1, stronger effect = lower value
  normalized growth: 0.603 (active)
Locus YHR142W, strain chs7, stronger effect = lower value
  normalized growth: 0.563 (active)
Locus YHR200W, strain rpn10, stronger effect = lower value
  normalized growth: 0.712 (active)
Locus YIL066C, strain RNR3, stronger effect = lower value
  normalized growth: 0.669 (active)
Locus YIL073C, strain SPO22, stronger effect = lower value
  normalized growth: 0.546 (active)
Locus YIL125W, strain kgd1, stronger effect = lower value
  normalized growth: 0.956 (inactive)
Locus YIR030C, strain dcg1, stronger effect = lower value
  normalized growth: 0.776 (active)
Locus YJL092W, strain hpr5, stronger effect = lower value
  normalized growth: 0.861 (active)
Locus YJL095W, strain BCK1 (second series), stronger effect = lower value
  normalized growth: 0.675 (active)
Locus YJL095W, strain BCK1, stronger effect = lower value
  normalized growth: 0.28 (active) and 0.983 (inactive)
Locus YJL115W, strain asf1, stronger effect = lower value
  normalized growth: 0.912 (inactive)
Locus YJL129C, strain trk1, stronger effect = lower value
  normalized growth: 0.898 (inactive)
Locus YJL134W, strain LCB3, stronger effect = lower value
  normalized growth: 0.823 (active)
Locus YJL154C, strain vps35, stronger effect = lower value
  normalized growth: 0.864 (active)
Locus YJL164C, strain tpk1, stronger effect = lower value
  normalized growth: 0.679 (active)
Locus YJL166W, strain qcr8, stronger effect = lower value
  normalized growth: 0.73 (active)
Locus YJL168C, strain set2, stronger effect = lower value
  normalized growth: 0.898 (active)
Locus YJL187C, strain SWE1 (second series), stronger effect = lower value
  normalized growth: 0.493 (active)
Locus YJL187C, strain SWE1, stronger effect = lower value
  normalized growth: 0.742 (active)
Locus YJR043C, strain POL32, stronger effect = lower value
  normalized growth: 0.596 (active)
Locus YJR066W, strain TOR1, stronger effect = lower value
  normalized growth: 0.974 (inactive)
